Test results published in PubChem BioAssay (EPA / NIEHS).
Records with an inconclusive call do not appear. The source made the active and inactive calls. The calls were made as follows, unless noted: active = hit-call score of the fitted dose curve at least 0.9, where 1 is the maximum; inconclusive = response in the unintended direction; inactive = score below 0.9.

What was measured:
[1] = Tanguay_ZF_120hpf_JAW_legacy: (Legacy) Oregon State University Tanguay Lab 120 Hour Post-fertilization zebrafish Assay for Jaw Malformation (AID 2283638);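 as to AC50: active means more embryos with jaw malformation than DMSO controls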
Procedure, shortened: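 Wild-type 5D embryos, chorion removed at 4 hpf, dosed singly from 6 hpf; 28C static, sealed, foil-covered, to 120 hpf. Endpoint: jaw defect yes/no (brightfield); mortality excludes scoring.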

[2] = Tanguay_ZF_120hpf_OTIC_legacy: (Legacy) Oregon State University Tanguay Lab 120 Hour Post-fertilization zebrafish Assay for Otic Vesicle Malformation (AID 2283639)
Procedure, shortened: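 Brightfield scoring at 120 hpf, binary present/absent; DMSO negative control, 5uM trimethyltin chloride positive control. Static exposure at 28C, final DMSO 0.64% (vol/vol). Dead embryos not scored for malformation.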

[3] = Tanguay_ZF_120hpf_PE_legacy: (Legacy) Oregon State University Tanguay Lab 120 Hour Post-fertilization zebrafish Assay for Pericardial Edema (AID 2283640);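 as to AC50: potency for increased incidence of pericardial edema versus DMSO baseline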
Procedure, shortened: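 Zebrafish larvae are exposed from early development to 120 hpf at 28C, with 0.64% DMSO final. Each surviving larva receives a yes/no pericardial edema call by brightfield imaging, analysed relative to the DMSO baseline.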

[4] = Tanguay_ZF_120hpf_BRAI_legacy: (Legacy) Oregon State University Tanguay Lab 120 Hour Post-fertilization zebrafish Assay for Brain Malformation (AID 2283641)
Procedure, shortened: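 Static exposure of staged wild-type embryos until 120 hpf, kept at 28C with light excluded and final DMSO of 0.64% (vol/vol). Presence or absence of brain malformation was noted under brightfield; mortality precluded scoring.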

[5] = Tanguay_ZF_120hpf_SOMI_legacy: (Legacy) Oregon State University Tanguay Lab 120 Hour Post-fertilization zebrafish Assay for Somite Malformation (AID 2283647)
Procedure, shortened: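 Somitogenesis defects are recorded as binary calls in whole larvae at 120 hpf after continuous static chemical exposure starting at 6 hpf in dechorionated 5D embryos. DMSO serves as negative control and baseline.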

[6] = Tanguay_ZF_120hpf_PFIN_legacy: (Legacy) Oregon State University Tanguay Lab 120 Hour Post-fertilization zebrafish Assay for Pectoral Fin Malformation (AID 2283648);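 also: each larva judged yes or no for fin defect by brightfield with dead larvae skipped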
Procedure, shortened: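 Binary pectoral fin malformation call at 120 hpf by brightfield microscopy; 5D wild-type zebrafish, chorion removed at 4 hpf, one embryo per well from 6 hpf, static exposure at 28C; DMSO (0.64% final) as baseline.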

[7] = Tanguay_ZF_120hpf_CFIN_legacy: (Legacy) Oregon State University Tanguay Lab 120 Hour Post-fertilization zebrafish Assay for Caudal Fin Malformation (AID 2283649)
Procedure, shortened: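 Single dechorionated 5D wild-type embryos are dosed at 6 hpf (final DMSO 0.64%) and held statically at 28C. Caudal fin malformation is recorded as present or absent at 120 hpf under brightfield, excluding dead embryos.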

[8] = Tanguay_ZF_120hpf_PIG_legacy: (Legacy) Oregon State University Tanguay Lab 120 Hour Post-fertilization zebrafish Assay for Pigmentation Malformation (AID 2283650);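 also: dechorionated Tropical 5D zebrafish embryos exposed singly from 6 to 120 hpf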
Procedure, shortened: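 Brightfield scoring of pigmentation malformation at 120 hpf, recorded as binary present/absent per larva. Exposure: dechorionated 5D wild-type embryos, one per well, static from 6 hpf at 28C, final DMSO 0.64% (vol/vol). Dead embryos not scored.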

[9] = Tanguay_ZF_120hpf_CIRC_legacy: (Legacy) Oregon State University Tanguay Lab 120 Hour Post-fertilization zebrafish Assay for Circulatory Malformation (AID 2283651)
Procedure, shortened: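 Static exposure, 6–120 hpf, 28C, sealed and dark; one dechorionated 5D embryo/well; DMSO 0.64% v/v final. Binary circulation endpoint by brightfield; dead embryos not scored.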

[10] = Tanguay_ZF_120hpf_SWIM_legacy: (Legacy) Oregon State University Tanguay Lab 120 Hour Post-fertilization zebrafish Assay for Swim Bladder Malformation (AID 2283654);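 also: swim bladder malformation in each larva scored yes or no under brightfield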
Procedure, shortened: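 Tropical 5D embryos dechorionated at 4 hpf; 1 embryo/well from 6 hpf; static, sealed, dark exposure at 28C until 120 hpf; final DMSO 0.64%; 5uM trimethyltin chloride positive control; swim bladder defect recorded yes/no; dead embryos not scored.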

[11] = Tanguay_ZF_120hpf_TRUN_legacy: (Legacy) Oregon State University Tanguay Lab 120 Hour Post-fertilization zebrafish Assay for Truncated Body (AID 2283655)
Procedure, shortened: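 Single dechorionated zebrafish embryos received test chemical from 6 hpf in 0.64% DMSO, kept at 28C. At 120 hpf, brightfield inspection noted any truncated body.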

[12] = Tanguay_ZF_120hpf_NC_legacy: (Legacy) Oregon State University Tanguay Lab 120 Hour Post-fertilization zebrafish Assay for Notochord and Tail Malformation (AID 2283656)
Procedure, shortened: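 Binary notochord-distortion calls, made by brightfield inspection, form the read-out; activity is fitted in the positive direction against DMSO. Exposure ran statically from 6 to 120 hpf at 28C with 0.64% DMSO.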

[13] = test system: Thyroperoxidase (TPO), gene 54314; test: CCTE_Simmons_AUR_rTPO: CCTE's Amplex UltraRed Assay for Thyroperoxidase (TPO) Inhibition, Simmons Lab (AID 2283662);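 also: potency for loss of signal meaning inhibition of peroxidase activity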
Procedure, shortened: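 Rat thyroid microsomes (5 ug protein) were incubated with test compound (8 concentrations, 5 nM–87.5 uM final, 0.5% DMSO), 25 uM Amplex UltraRed and 300 uM H2O2 in 200 mM phosphate buffer for 30 min at 37C in the dark; fluorescence read at 544/590 nm.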

[14] = CCTE_Simmons_CellTiterGLO_HEK293T: Viability Assessment in CCTE's Assays for Thyroperoxidase (TPO) Inhibition, Simmons Lab (AID 2283665);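 as to AC50: cells exposed to compound for 24 h before readout; actives reduce ATP signal below DMSO vehicle meaning cytotoxicity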
Procedure, shortened: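 Luminescent ATP readout (CellTiter-Glo, 20 min at room temperature) after 24 hr exposure of HEK293T cells to 5 nM–87.5 uM final compound; signal loss relative to DMSO vehicle indicated cytotoxicity; dichlone titrated as positive control.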

[15] = Tanguay_ZF_120hpf_TR_legacy: (Legacy) Oregon State University Tanguay Lab 120 Hour Post-fertilization zebrafish Assay for Touch Response (AID 2283667)
Procedure, shortened: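 Binary touch-response call at 120 hpf, analysed as gain of signal versus DMSO baseline. Wild-type 5D larvae, static exposure at 28C, 0.64% DMSO final; 5uM trimethyltin chloride as positive control.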

[16] = read-out: kallikrein-3 (KLK3), KLK3 (gene 354); test: LTEA_HepaRG_KLK3: Life Technologies and Expression Analysis (LTEA) Assay for kallikrein-3 (KLK3) using HepaRG (AID 2283652; active = hit-call score of the fitted dose curve at least 0.9, where 1 is the maximum; inactive = score below 0.9); conditions: mRNA level, 48 h; actives raise or lower the signal
Procedure, shortened: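 KLK3 transcript levels were measured by TaqMan qRT-PCR with normalisation to three housekeeping genes. HepaRG cultures received chemicals for 48 h at up to 100 uM (half-log, 8 points, 0.5% DMSO vehicle), fitted in both directions against DMSO.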

[17] = read-out: solute carrier (SLC22A6), SLC22A6 (gene 9356); test: LTEA_HepaRG_SLC22A6: Life Technologies and Expression Analysis (LTEA) Assay for solute carrier (SLC22A6) using HepaRG (AID 2283653; active = hit-call score of the fitted dose curve at least 0.9, where 1 is the maximum; inactive = score below 0.9); conditions: mRNA level, 48 h; actives raise or lower the signal
Procedure, shortened: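 Gene-expression endpoint in HepaRG hepatic cells: duplicate 8-point concentration-response, highest 100 uM, 48 h treatment in serum-free medium with 0.5% DMSO. SLC22A6 expression measured by qRT-PCR, normalised to ACTB/GAPDH/POLR2A.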

[18] = read-out: solute carrier (SLC10A1), SLC10A1 (gene 6554); test: LTEA_HepaRG_SLC10A1: Life Technologies and Expression Analysis (LTEA) Assay for solute carrier (SLC10A1) using HepaRG (AID 2283657; active = hit-call score of the fitted dose curve at least 0.9, where 1 is the maximum; inactive = score below 0.9); conditions: mRNA level, 48 h; actives raise or lower the signal
Procedure, shortened: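 HepaRG, 48 h exposure, 8-pt half-log curve from 100 uM in 0.5% DMSO, duplicates. Read-out: TaqMan qRT-PCR of SLC10A1 mRNA, normalized to three housekeeping genes. Gain/loss fit vs DMSO baseline.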

[19] = read-out: matrix metalloproteinase-1 (MMP1), MMP1 (gene 4312); test: LTEA_HepaRG_MMP1: Life Technologies and Expression Analysis (LTEA) Assay for matrix metalloproteinase-1 (MMP1) using HepaRG (AID 2283658; active = hit-call score of the fitted dose curve at least 0.9, where 1 is the maximum; inactive = score below 0.9); conditions: mRNA level, 48 h; actives raise or lower the signal
Procedure, shortened: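 In this screen, human liver HepaRG cultures receive each chemical in duplicate for 48 h (top 100 uM, 0.5% DMSO). MMP1 expression is then quantified by TaqMan qRT-PCR with ACTB/GAPDH/POLR2A normalization.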

[20] = read-out: Cytochrome P450 (CYP24A1_1), CYP24A1 (gene 1591); test: LTEA_HepaRG_CYP24A1_1: Life Technologies and Expression Analysis (LTEA) Assay for Cytochrome P450 (CYP24A1_1) using HepaRG (AID 2283671; active = hit-call score of the fitted dose curve at least 0.9, where 1 is the maximum; inactive = score below 0.9); conditions: mRNA level, 48 h; actives raise or lower the signal
Procedure, shortened: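 Readout is CYP24A1 transcript level by qRT-PCR, normalized to three housekeeping genes, with gain or loss of signal fitted against 0.5% DMSO. Human HepaRG cells received compound for 48 h at up to 100 uM.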

Measured: AC50

CCCCCCCCCCCCCCOS(=O)(=O)O
active: [1] 42.3 µM | [2] 9.8 µM | [3] 27.7 µM | [4] 10.4 µM | [6] 16.8 µM | [7] 46.9 µM | [8] 9.35 µM | [11] 31.3 µM | [13] 43.8 µM | [14] 22.3 µM | [15] 32.6 µM
inactive: [5] | [9] | [10] | [12]

O=C(O)c1[nH]n(-c2ccc(S(=O)(=O)O)cc2)c(=O)c1N=Nc1ccc(S(=O)(=O)O)cc1
inactive: [1] | [2] | [3] | [4] | [5] | [6] | [7] | [8] | [9] | [10] | [11] | [12] | [15]

O=C(O)CC(O)(CC(=O)O)C(=O)O
inactive: [1] | [2] | [3] | [4] | [5] | [6] | [7] | [8] | [9] | [10] | [11] | [12] | [15]

CCCCCCC(CCCCCCCCCCC(=O)OCC(COC(C)=O)OC(C)=O)OC(C)=O (stereo unspecified)
inactive: [1] | [2] | [3] | [4] | [5] | [6] | [7] | [8] | [16] | [17] | [10] | [11] | [12] | [18] | [19] | [15] | [20]

Cc1cc(Cc2ccc(N)c(C)c2)ccc1N
active: [13] 0.844 µM
inactive: [1] | [2] | [3] | [4] | [5] | [6] | [7] | [8] | [9] | [10] | [11] | [12] | [14] | [15]

CCC(C)N(C)C(=O)c1cc2ccccc2c(-c2ccccc2Cl)n1 (stereo unspecified)
inactive: [1] | [2] | [4] | [5] | [6] | [7] | [8] | [9] | [16] | [17] | [11] | [12] | [19] | [20]
active: [3] 6.53 µM | [10] 18.5 µM | [18] 37.7 µM | [15] 26.8 µM
